{
  "source": "paper PMC4336329",
  "about": "(PLoS ONE, 2015)",
  "note": "Screen size: about 310,000 compounds; about 14,000 (4.5%) showed an effect of 50% or more. Effects have a minus sign here. This is one part of a sample in which strong results are shown more often than they occur.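 Further: peak tail current of the secondary pulse compared with the same well before compound.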",
  "data": [
    {"biological_target": "human ether-à-go-go-related gene (hERG) potassium channel (human, UniProt Q12809)", "sequence (Q12809 whole entry, looked up)": "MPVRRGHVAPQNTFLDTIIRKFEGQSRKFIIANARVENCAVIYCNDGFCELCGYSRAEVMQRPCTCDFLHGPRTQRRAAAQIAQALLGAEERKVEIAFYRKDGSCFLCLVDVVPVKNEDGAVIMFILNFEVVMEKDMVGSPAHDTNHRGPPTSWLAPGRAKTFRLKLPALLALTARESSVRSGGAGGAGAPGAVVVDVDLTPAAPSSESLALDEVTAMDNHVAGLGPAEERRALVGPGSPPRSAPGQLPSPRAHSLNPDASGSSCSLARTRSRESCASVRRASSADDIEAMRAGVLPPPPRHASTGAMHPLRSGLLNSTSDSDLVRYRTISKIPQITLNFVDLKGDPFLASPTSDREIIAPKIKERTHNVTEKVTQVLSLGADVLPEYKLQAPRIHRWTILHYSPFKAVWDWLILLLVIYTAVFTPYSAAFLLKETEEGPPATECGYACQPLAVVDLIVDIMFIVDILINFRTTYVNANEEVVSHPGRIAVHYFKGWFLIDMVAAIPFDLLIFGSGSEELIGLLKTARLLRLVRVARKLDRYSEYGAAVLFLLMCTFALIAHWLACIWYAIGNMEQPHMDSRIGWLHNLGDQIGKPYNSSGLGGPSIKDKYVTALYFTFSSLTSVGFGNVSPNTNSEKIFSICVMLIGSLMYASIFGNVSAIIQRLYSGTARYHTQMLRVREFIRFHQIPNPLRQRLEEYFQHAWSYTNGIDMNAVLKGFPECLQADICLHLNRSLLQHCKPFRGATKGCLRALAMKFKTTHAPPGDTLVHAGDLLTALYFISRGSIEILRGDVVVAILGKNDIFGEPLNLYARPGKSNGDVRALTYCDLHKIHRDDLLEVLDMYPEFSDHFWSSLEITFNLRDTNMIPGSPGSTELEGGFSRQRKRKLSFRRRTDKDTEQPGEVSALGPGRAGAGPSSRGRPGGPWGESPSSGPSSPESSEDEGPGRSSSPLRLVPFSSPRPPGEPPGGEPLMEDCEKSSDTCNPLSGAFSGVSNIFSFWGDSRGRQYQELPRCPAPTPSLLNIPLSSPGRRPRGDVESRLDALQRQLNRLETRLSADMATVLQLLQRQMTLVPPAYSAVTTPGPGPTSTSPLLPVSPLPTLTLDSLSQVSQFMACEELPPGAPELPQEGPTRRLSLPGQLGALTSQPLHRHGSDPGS", "assay": "primary screen, population patch clamp on CHO cells stably expressing hERG; higher = less effect of the substance", "units": {"hERG current change (%, negative = inhibition) at 10uM": "%"}, "values": [
      {"compound": "COc1cc2c(cc1OC)C(c1ccccc1)N(C(=O)c1cccc(S(C)(=O)=O)c1)CC2", "note": "(stereo not drawn)", "hERG current change (%, negative = inhibition) at 10uM": -24},
      {"compound": "O=C(NCc1ccccc1)c1c(O)c2ccccc2[nH]c1=O", "hERG current change (%, negative = inhibition) at 10uM": 15.4},
      {"compound": "CCCSC1=C(C#N)C(c2ccc(O)c(OC)c2)CC(=O)N1", "note": "(stereo not drawn)", "hERG current change (%, negative = inhibition) at 10uM": -45.1},
      {"compound": "COc1ccccc1CNCC(O)(c1ccc(F)cc1)c1ccc(F)cc1", "hERG current change (%, negative = inhibition) at 10uM": -68},
      {"compound": "O=C(CN1N=C(c2ccccc2)CCC1=O)NCCN1CCc2ccccc2C1", "hERG current change (%, negative = inhibition) at 10uM": -15.7},
      {"compound": "O=C(Nc1ccc(N2CCCC2)cc1)c1cc2ccccc2o1", "hERG current change (%, negative = inhibition) at 10uM": 20.4},
      {"compound": "CN(C(=O)/C=C/c1ccc(F)cc1)C1CCCCC1", "hERG current change (%, negative = inhibition) at 10uM": -22.6},
      {"compound": "COc1ccc(N/C=C(\\C#N)S(=O)(=O)c2ccc(Cl)cc2)c(OC)c1", "hERG current change (%, negative = inhibition) at 10uM": -8.9},
      {"compound": "COc1ccc(N(CC(=O)N2CCc3ccccc3C2)S(C)(=O)=O)cc1Cl", "hERG current change (%, negative = inhibition) at 10uM": -25.7},
      {"compound": "COc1cccc(N(CC(=O)NCCN2CCOCC2)S(=O)(=O)c2ccccc2)c1", "hERG current change (%, negative = inhibition) at 10uM": -4.96},
      {"compound": "CC1(C)Cc2nc3oc4c(SCC(N)=O)ncnc4c3cc2CO1", "hERG current change (%, negative = inhibition) at 10uM": 4.95},
      {"compound": "COc1cccc(/C=N/NC(=O)CNC(=O)c2ccc(S(=O)(=O)N3CCOCC3)cc2)c1OC", "hERG current change (%, negative = inhibition) at 10uM": -4.96},
      {"compound": "O=C(Cn1cnc2ccccc2c1=O)NCCC(=O)Nc1ccc2c(c1)OCO2", "hERG current change (%, negative = inhibition) at 10uM": 16.4},
      {"compound": "O=C(c1ccccc1)c1ccc2c(c1)OCCOCCOCCOCCO2", "hERG current change (%, negative = inhibition) at 10uM": -65},
      {"compound": "O=C(N/N=C/c1cc(O)ccc1[N+](=O)[O-])c1ccc2c(c1)OCCO2", "hERG current change (%, negative = inhibition) at 10uM": -2.12},
      {"compound": "O=C1CCC(=O)N1CC(=O)N1c2ccccc2Sc2ccccc21", "hERG current change (%, negative = inhibition) at 10uM": 3.19},
      {"compound": "CCOc1cccc(OCCNC2CCCC2)c1.O=C(O)C(=O)O", "hERG current change (%, negative = inhibition) at 10uM": 5.28},
      {"compound": "Cc1nc2sccn2c(=O)c1CCN1CCC(=C(c2ccccc2)c2ccc(F)cc2)CC1", "hERG current change (%, negative = inhibition) at 10uM": -78},
      {"compound": "CCc1ccc2[nH]cc(C(=O)OCCOC)c(=O)c2c1", "hERG current change (%, negative = inhibition) at 10uM": 4.42},
      {"compound": "O=C(CN1C(=O)S/C(=C\\c2ccccc2)C1=O)Nc1cc([N+](=O)[O-])ccc1O", "hERG current change (%, negative = inhibition) at 10uM": 6.11},
      {"compound": "CCCCSc1cc(C)nc(N)n1", "hERG current change (%, negative = inhibition) at 10uM": -1.73},
      {"compound": "CCSc1nnc(NC(=O)c2cccnc2Cl)s1", "hERG current change (%, negative = inhibition) at 10uM": 16.3},
      {"compound": "CCC(C(=O)NC1CCCCC1)n1c2ccccc2c2nc(=O)cc(C)n21", "note": "(stereo not drawn)", "hERG current change (%, negative = inhibition) at 10uM": 10.4},
      {"compound": "O=C(CSc1nnc(-c2ccc(Br)cc2)o1)N1CCN(C(=O)c2ccco2)CC1", "hERG current change (%, negative = inhibition) at 10uM": -54.6},
      {"compound": "Cl.O=C(NC(=S)NC1CCN(Cc2ccccc2)CC1)c1ccc(F)cc1", "hERG current change (%, negative = inhibition) at 10uM": -72.3},
      {"compound": "Cc1ccc(C(=O)N2CCN(c3ccc([N+](=O)[O-])c(NCc4cccnc4)c3)CC2)cc1", "hERG current change (%, negative = inhibition) at 10uM": -59.4},
      {"compound": "Cc1cc(S(=O)(=O)Nc2ccc3ccccc3c2)c(C)s1", "hERG current change (%, negative = inhibition) at 10uM": -0.508},
      {"compound": "CCC(C)(C)NC(=O)CN(C(=O)CCC(=O)Nc1ccccn1)c1ccc(F)c(Cl)c1", "hERG current change (%, negative = inhibition) at 10uM": -1.31},
      {"compound": "CN(C)Cc1c(O)ccc2occ(C(=O)c3ccc(F)cc3)c12", "hERG current change (%, negative = inhibition) at 10uM": -69.6},
      {"compound": "C=C1CCN(c2ccc(C(=O)NCCC)cc2[N+](=O)[O-])CC1", "hERG current change (%, negative = inhibition) at 10uM": -48.3},
      {"compound": "CCOc1cc(/C=N/NC(=O)CSc2cccc3cccnc23)ccc1O", "hERG current change (%, negative = inhibition) at 10uM": 9.6},
      {"compound": "CCOC(=O)C1CCCN(c2nc3ccccc3nc2NS(=O)(=O)c2ccc(C)cc2)C1", "note": "(stereo not drawn)", "hERG current change (%, negative = inhibition) at 10uM": -44.8},
      {"compound": "CCOc1[nH]n(-c2ccccc2)c(=O)c1C=NCc1cccnc1", "hERG current change (%, negative = inhibition) at 10uM": -48.8},
      {"compound": "CC(=O)N1CC[n+]2c(-c3ccc([N+](=O)[O-])cc3)csc21.[Br-]", "hERG current change (%, negative = inhibition) at 10uM": -68.9},
      {"compound": "CCc1nnc(NC(=O)CSc2nnc(CNc3cccc(Cl)c3)n2CC)s1", "hERG current change (%, negative = inhibition) at 10uM": -59.6},
      {"compound": "N#Cc1ccc(N2CCN(C(=O)c3cccc(F)c3)CC2)c(F)c1", "hERG current change (%, negative = inhibition) at 10uM": -66.8},
      {"compound": "c1ccc(CNCc2ccc3c(c2)OCO3)nc1", "hERG current change (%, negative = inhibition) at 10uM": 11.2},
      {"compound": "O=[N+]([O-])c1cccc(N/N=C/c2cccc(O)c2O)c1", "hERG current change (%, negative = inhibition) at 10uM": 16.7},
      {"compound": "COc1ccc(NC(=O)NC2CCCc3ccccc32)c(OC)c1", "note": "(stereo not drawn)", "hERG current change (%, negative = inhibition) at 10uM": 13.3},
      {"compound": "Cc1ccc(C)c(Cn2nnc3c(=O)[nH]c(C(=O)Nc4ccc(F)cc4)nc32)c1", "hERG current change (%, negative = inhibition) at 10uM": 28.5},
      {"compound": "CCN(CC)c1ccc(N)cc1S(=O)(=O)Nc1ccc(OC)cc1", "hERG current change (%, negative = inhibition) at 10uM": -4.91},
      {"compound": "CC(C)(O)C#Cc1ccc(CN2CCN(CCc3ccccc3)C(CCO)C2)s1", "note": "(stereo not drawn)", "hERG current change (%, negative = inhibition) at 10uM": -30.7}
    ]}
  ]
}
